Screening results from PubChem.
Compounds with a hit are over-represented: about 20% of the library has one in this group of screens.
Pf growth 48h = P. falciparum growth inhibition at 48 hours (one generation); P. falciparum luciferase growth in erythrocytes, 48 h; 310,000 tested, 5.9% active; Potency, µM (series often up to 28.7 µM), for inactives: top-dose activity change, negative = inhibition, hits mostly inhibitors; further: potency means the concentration at half of the fitted maximal effect; on the % scale 0 is the no-effect control and ±100 the full control effect
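Read-out is firefly luciferase luminescence from an integrated reporter in P. falciparum, so falling signal marks reduced parasite growth. Infected erythrocytes were at 2% hematocrit and 0.1% parasitemia (final) in Albumax-supplemented RPMI 1640.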
HCMV antiviral = inhibitors of human cytomegalovirus | HFF cells, HCMV-luciferase reporter, 72 h; stronger effect = lower value | AID 1259415 | activity change, negative = inhibition, % at 57.5 µM | 410,000 tested, 4.5% active; in the data active means activity change below about -60%; inconclusive means no clear call, values can overlap the other calls; inactive means above about -39%; further: on the % scale 0 is the no-effect control and ±100 the full control effect
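Cell-based, HFFs, 1000 cells/well, 16 h 37C; cpds in DMSO + HCMV-luc, MOI 1 PFU/cell; 72 h 37C; OneGlo luminescence after 5 min RT; norm. to buffer vs Salinomycin 10uM.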
Pf growth 96h = P. falciparum growth inhibition at 96 hour, primary screen for plastid delayed-death inhibitors | 320,000 tested, 6.9% active | P. falciparum luciferase reporter growth, 96 h | Potency, µM (series often up to 28.7 µM), for inactives: top-dose activity change, negative = inhibition, actives largely listed as inhibitors; further: potency means the concentration at half of the fitted maximal effect; on the % scale 0 is the no-effect control and ±100 the full control effect
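Readout is luminescence from an integrated firefly luciferase in P. falciparum. Red cells, 2% hematocrit and 0.05% parasitemia final, were cultured with compound through two parasite generations (96 hours) at 37 C, 5% CO2.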
Cycloheximide cs = counter-screen hit for Shiga toxin inhibitors, cycloheximide | cell reporter, cycloheximide protein synthesis inhibition counterscreen | max response, % | 300,000 tested, 12% active; in the data active means max response mostly above about 13%, no sharp cut-off; inactive means mostly below about 14%; further: read at 38.3 µM for the half of the compounds with a filed dose; 0% is about no effect
Shiga toxin inh = inhibitors of Shiga toxin in Vero cells; 290,000 tested, 9.2% active; inhibition, % at 38.7 µM; Vero cells, Shiga toxin protein synthesis inhibition reporter; in the data active means inhibition mostly above about 28%, no sharp cut-off; inactive means mostly below about 43%; further: 0% is about no effect
The depositor's hits bear a star. Unless noted, the call rests on the fitted dose curve; in most records, active means well fitted inhibition curve with a large enough effect; inconclusive means small, poorly fitted or top-dose-only effect, or another doubt; inactive means no such curve, though single readings can be large or run the other way.

Results for COc1ccc(/C(C)=N/NC(=O)C2CC2)cc1 ?
Pf growth 48h: -16%; HCMV antiviral: -18; Pf growth 96h: 20%; Cycloheximide cs: 11; Shiga toxin inh: 42*

What do the screens show for `O=C1C=C(Nc2cccc3cccnc23)c2ccccc2C1=O`?
Pf growth 48h: 2.1µM*; HCMV antiviral: -75*; Pf growth 96h: 211%; Cycloheximide cs: 1; Shiga toxin inh: -3

What do the screens show for `CCCCOc1ccc(C(=O)N2CCN(CC(=O)Nc3ccc(C)cc3)CC2)cc1OC`?
Pf growth 48h: inconclusive; HCMV antiviral: -12; Pf growth 96h: inconclusive; Cycloheximide cs: 10; Shiga toxin inh: 2

How did Cc1cc(C)nc(NC(N)=NCCc2c[nH]c3ccccc23)n1 do in these assays?
Pf growth 48h: inconclusive; HCMV antiviral: -97*; Pf growth 96h: 22%; Cycloheximide cs: -6; Shiga toxin inh: 6

Results for CCCN(CCC)C(=O)c1cc([N+](=O)[O-])cc2c1-c1ccc([N+](=O)[O-])cc1C2=C(C#N)C#N ?
Pf growth 48h: 12µM*; HCMV antiviral: inconclusive; Pf growth 96h: 12µM*; Cycloheximide cs: -2; Shiga toxin inh: -1

Results for CC(Sc1nnc(COc2ccc([N+](=O)[O-])cc2)n1-c1ccccc1)C(=O)O (stereo not given) ?
Pf growth 48h: -3%; Pf growth 96h: 9.3µM*; Cycloheximide cs: -1; Shiga toxin inh: 7

Results for NC(=O)c1sc2nc3c(cc2c1N)CCC3 ?
Pf growth 48h: 68%; HCMV antiviral: -25; Pf growth 96h: 9%; Cycloheximide cs: 22*; Shiga toxin inh: 48*

Results for CCOc1cc(OCC)cc(C(=O)N2CCC[C@H]2C(=O)N2CCC[C@H]2C(=O)NCc2cccc(OC)c2)c1 ?
HCMV antiviral: -15

Results for CN1CCCC2(CCCN(Cc3nc(Cc4cccc(C(F)(F)F)c4)no3)C2)C1 (stereo not given) ?
Pf growth 48h: inconclusive; HCMV antiviral: -3; Pf growth 96h: inconclusive; Cycloheximide cs: 0; Shiga toxin inh: 13

How did CCOc1ccc(-c2nc(C#N)c(NCc3ccc4c(c3)OCO4)o2)cc1 do in these assays?
Pf growth 48h: 22%; HCMV antiviral: -5; Pf growth 96h: 8.3µM*; Cycloheximide cs: 20; Shiga toxin inh: 2

What do the screens show for `COc1ccc(COc2cc(-c3cccc(OC)c3)nc3ccc(NC(=O)c4ccc(N(C)C)cc4)cc23)cc1`?
Pf growth 48h: 2.3µM*; Pf growth 96h: 2.9µM*; Cycloheximide cs: 1; Shiga toxin inh: -5

What do the screens show for `COc1ccc(C(=O)/C=C/c2cn(CC(O)CN3CCOCC3)c3ccccc23)cc1` (stereo not given)?
Pf growth 48h: inconclusive; Pf growth 96h: 5.2µM*; Cycloheximide cs: 12*; Shiga toxin inh: 13

What do the screens show for `CCC(CC)NC(=O)c1ccccc1Oc1ccccc1`?
HCMV antiviral: 4; Pf growth 96h: inconclusive; Cycloheximide cs: -2; Shiga toxin inh: -8

Results for CCCC(c1nnnn1CCC(C)C)N1CCC(C(N)=O)CC1 (stereo not given) ?
Pf growth 48h: 12µM*; HCMV antiviral: 0; Pf growth 96h: 9.3µM*; Cycloheximide cs: -7; Shiga toxin inh: 27

How did CC(=O)Oc1ccc2cc(-c3ccccc3)c(=O)oc2c1 do in these assays?
Pf growth 48h: 28%; HCMV antiviral: 3; Pf growth 96h: 79%; Cycloheximide cs: 34*; Shiga toxin inh: 53*

Results for Nc1nc(-c2ccccc2)cs1 ?
HCMV antiviral: 86; Pf growth 96h: 124%; Cycloheximide cs: 29*; Shiga toxin inh: 35*

Results for O=C(COc1ccc(OCc2ccccc2)cc1)NN=C1CCCC1 ?
Pf growth 48h: 31%; HCMV antiviral: 5; Pf growth 96h: inconclusive; Cycloheximide cs: 13; Shiga toxin inh: 44

How did COc1ccc(NC(=O)CCNS(=O)(=O)c2ccc3c(c2)CC(C)N3C(=O)C2CC2)cc1 (stereo not given) do in these assays?
Pf growth 48h: inconclusive; HCMV antiviral: -25; Pf growth 96h: inconclusive; Cycloheximide cs: 15; Shiga toxin inh: 10

What do the screens show for `Cc1ccccc1CS(=O)(=O)c1nnc([C@H](Cc2ccccc2)NC(=O)OC(C)(C)C)o1`?
HCMV antiviral: -20; Pf growth 96h: inconclusive; Cycloheximide cs: 40*; Shiga toxin inh: 20

Results for O=c1[nH]c(/C(=N\O)c2ccccc2)no1 ?
Pf growth 48h: -10%; HCMV antiviral: -16; Pf growth 96h: 7%; Cycloheximide cs: -3; Shiga toxin inh: 18

Results for N#CCCN1CCN(C(CNS(=O)(=O)c2ccc(Cl)cc2)c2ccccc2)CC1 (stereo not given) ?
Pf growth 48h: -18%; HCMV antiviral: 16; Pf growth 96h: 5.2µM*; Cycloheximide cs: -3; Shiga toxin inh: 17

How did Cc1ccnc(Nc2nc3ccccc3o2)n1 do in these assays?
Pf growth 48h: -17%; HCMV antiviral: 17; Pf growth 96h: inconclusive; Cycloheximide cs: 6; Shiga toxin inh: 0

Results for O=C(Nc1ccc(Br)cc1F)c1ccncc1 ?
Pf growth 48h: 108%; HCMV antiviral: -19; Cycloheximide cs: 25*; Shiga toxin inh: 56*

How did FC(F)(F)c1cccc(CN2CCC(c3cc(-c4cccs4)n[nH]3)CC2)c1 do in these assays?
Pf growth 48h: -21%; HCMV antiviral: -79*; Pf growth 96h: -19%; Cycloheximide cs: -4; Shiga toxin inh: -13

How did CCOC(=O)c1cc(-c2ccccc2)n(CC(=O)N(C)c2ccc(OC)cc2)c1C do in these assays?
HCMV antiviral: 132

What do the screens show for `CC(C)C(=O)NC(c1ccccc1)c1cc([N+](=O)[O-])c2cccnc2c1O` (stereo not given)?
Pf growth 48h: -8%; HCMV antiviral: -1; Pf growth 96h: 0.37µM*; Cycloheximide cs: 1; Shiga toxin inh: -14

Results for Cc1nn2c(=O)cc(CSc3nc4ccccc4[nH]3)nc2s1 ?
HCMV antiviral: 21; Pf growth 96h: -6%; Cycloheximide cs: 22*; Shiga toxin inh: 39

How did O=C(Nc1ccccc1C(=O)Nc1ccccn1)c1ccccc1F do in these assays?
Pf growth 48h: 0%; HCMV antiviral: -20; Pf growth 96h: -10%; Cycloheximide cs: -3; Shiga toxin inh: -5

What do the screens show for `Cn1c(SCC(=O)NCc2cccs2)nnc1-c1cccs1`?
Pf growth 48h: -5%; HCMV antiviral: -3; Pf growth 96h: 233%; Cycloheximide cs: -2; Shiga toxin inh: -17

Results for O=C(Nc1ccc2snnc2c1)Nc1cccc2ccccc12 ?
Pf growth 48h: inconclusive; HCMV antiviral: -88*; Cycloheximide cs: 21; Shiga toxin inh: 88

Results for CC(NC(=O)[C@@H](NC(=O)[C@@H]1Cc2ccccc2CN1)C(C)C)c1ccccc1 (stereo not given in full) ?
Pf growth 48h: 0%; HCMV antiviral: -30; Pf growth 96h: 1%; Cycloheximide cs: -1; Shiga toxin inh: -5

Results for COC(=O)c1cn(NC(=O)C2COc3ccccc3O2)c(=O)c2ccccc12 (stereo not given) ?
Pf growth 48h: -3%; HCMV antiviral: -23; Pf growth 96h: 10%; Cycloheximide cs: -5; Shiga toxin inh: -4
